Laboratory results as given in PubChem BioAssay.
The source made the active and inactive calls.

Assays:
[1] = optical density shifts of acrAB sulA E. coli – strain DRC41, OD650, 48 h, E. coli filamentation inducer project, primary screen (AID 1152); settings: higher = more signal, called active from +8 up or from −8 down;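 note: E. coli MC1000 strain DRC41 lacking acrAB efflux pump and sulA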
[2] = probe aLefty1 binding on compound microarray – biochemical, small-molecule microarray, 635/667 nm fluorescence, primary screen (AID 1153); settings: higher = more signal;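 note: score merges spot fluorescence with signal-to-noise ratio from the scanned slide images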
[3] = plasmodial surface anion channel blockers, osmotic lysis – cell-based, P. falciparum Indochina, OD700, 1 h, primary screen (AID 1154); settings: P. falciparum Indochina infected RBC osmotic lysis, higher = more signal, called active from +8 up or from −8 down
[4] = plasmodial surface anion channel blockers, osmotic lysis – cell-based, P. falciparum Indochina, OD700, 2 h, primary screen (AID 1155);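 note: lysis reports solute entry through the parasite surface anion channel PSAC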; settings: P. falciparum Indochina infected erythrocytes, higher = more signal, called active from +8 up or from −8 down
[5] = changes in parasitized red cell lysis, either direction – P. falciparum Indochina, OD700, 3 h, PSAC antagonist project, primary screen (AID 1156); settings: P. falciparum-infected erythrocytes, osmotic lysis, higher = more signal, called active from +8 up or from −8 down
[6] = plasmodial surface anion channel blockers, osmotic lysis – cell-based, P. falciparum Indochina, OD700, 18 h, primary screen (AID 1157); settings: P. falciparum Indochina infected erythrocytes, osmotic lysis OD700, 18 h; higher = more signal, called active from +8 up or from −8 down
[7] = S6 kinase pathway phospho-S6 level changes – cell-based, A549, cytoblot, luminescence, serum-stimulated, primary screen (AID 1158); settings: 5 h, higher = more signal;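 note: serum-stimulated A549 lung adenocarcinoma cells; signal is phosphorylated S6 detected by cytoblot immunostaining with HRP secondary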
[8] = target: NADPH oxidase 2 (Homo sapiens) (UniProt P04839); assay: compounds shifting NOX2 Amplex Red fluorescence – cell-based, HEK293-NOX2, PMA-stimulated, NOX inhibitor project, primary screen (AID 1159); settings: 45 min, higher = more signal, called active from +8 up or from −8 down; note: test concentration not given here
[9] = target: NADPH oxidase 4 (Homo sapiens) (UniProt Q9NPH5); assay: compounds shifting NOX4 Amplex Red fluorescence – cell-based, HEK293-NOX4, tetracycline-induced, NOX inhibitor project, primary screen (AID 1160); settings: HEK293-NOX4, Amplex Red H2O2 fluorescence, 45 min; higher = more signal, called active from +8 up or from −8 down
[10] = target: NADPH oxidase 5 (Homo sapiens) (UniProt Q96PH1); assay: compounds shifting NOX5 Amplex Red fluorescence – cell-based, HEK293-NOX5, NOX inhibitor project, primary screen (AID 1161); settings: HEK293-NOX5, ionomycin, 45 min, higher = more signal
NADPH oxidase 5 (Homo sapiens), sequence (Q96PH1 whole entry, looked up): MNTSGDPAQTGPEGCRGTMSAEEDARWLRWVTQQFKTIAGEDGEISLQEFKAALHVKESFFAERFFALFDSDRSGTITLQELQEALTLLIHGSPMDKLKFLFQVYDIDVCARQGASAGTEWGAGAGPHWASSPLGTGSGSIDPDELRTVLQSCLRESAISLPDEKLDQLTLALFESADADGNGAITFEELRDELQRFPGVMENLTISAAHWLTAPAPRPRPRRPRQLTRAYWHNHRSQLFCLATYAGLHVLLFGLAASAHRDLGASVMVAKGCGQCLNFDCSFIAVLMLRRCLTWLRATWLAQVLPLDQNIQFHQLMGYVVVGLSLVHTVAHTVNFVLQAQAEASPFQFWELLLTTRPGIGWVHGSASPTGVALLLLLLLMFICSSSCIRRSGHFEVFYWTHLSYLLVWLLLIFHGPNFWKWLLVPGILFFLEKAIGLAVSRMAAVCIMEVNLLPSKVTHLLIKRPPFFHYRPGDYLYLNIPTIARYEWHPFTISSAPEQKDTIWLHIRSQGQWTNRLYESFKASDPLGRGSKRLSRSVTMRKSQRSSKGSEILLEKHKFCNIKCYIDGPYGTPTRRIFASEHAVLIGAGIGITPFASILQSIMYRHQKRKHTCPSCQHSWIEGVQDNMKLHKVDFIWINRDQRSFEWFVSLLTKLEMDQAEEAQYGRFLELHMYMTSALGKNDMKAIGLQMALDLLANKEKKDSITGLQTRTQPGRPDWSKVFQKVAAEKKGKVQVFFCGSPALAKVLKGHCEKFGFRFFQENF

NADPH oxidase 2 (Homo sapiens), sequence (P04839 whole entry, looked up): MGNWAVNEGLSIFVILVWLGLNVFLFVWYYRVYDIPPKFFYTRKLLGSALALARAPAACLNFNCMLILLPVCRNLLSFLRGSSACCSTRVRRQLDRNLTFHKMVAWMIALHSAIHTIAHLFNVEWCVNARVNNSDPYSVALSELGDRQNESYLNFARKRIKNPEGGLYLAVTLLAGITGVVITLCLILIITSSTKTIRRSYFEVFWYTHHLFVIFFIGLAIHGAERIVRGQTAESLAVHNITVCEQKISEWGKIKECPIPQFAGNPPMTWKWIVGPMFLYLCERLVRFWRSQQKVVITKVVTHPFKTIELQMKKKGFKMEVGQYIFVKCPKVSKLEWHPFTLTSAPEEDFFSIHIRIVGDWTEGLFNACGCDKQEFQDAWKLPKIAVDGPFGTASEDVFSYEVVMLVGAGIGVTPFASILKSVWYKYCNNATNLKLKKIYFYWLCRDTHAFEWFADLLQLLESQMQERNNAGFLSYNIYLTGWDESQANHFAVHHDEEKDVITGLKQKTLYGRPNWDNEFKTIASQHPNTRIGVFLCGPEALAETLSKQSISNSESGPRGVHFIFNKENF
NADPH oxidase 4 (Homo sapiens), sequence (Q9NPH5 whole entry, looked up): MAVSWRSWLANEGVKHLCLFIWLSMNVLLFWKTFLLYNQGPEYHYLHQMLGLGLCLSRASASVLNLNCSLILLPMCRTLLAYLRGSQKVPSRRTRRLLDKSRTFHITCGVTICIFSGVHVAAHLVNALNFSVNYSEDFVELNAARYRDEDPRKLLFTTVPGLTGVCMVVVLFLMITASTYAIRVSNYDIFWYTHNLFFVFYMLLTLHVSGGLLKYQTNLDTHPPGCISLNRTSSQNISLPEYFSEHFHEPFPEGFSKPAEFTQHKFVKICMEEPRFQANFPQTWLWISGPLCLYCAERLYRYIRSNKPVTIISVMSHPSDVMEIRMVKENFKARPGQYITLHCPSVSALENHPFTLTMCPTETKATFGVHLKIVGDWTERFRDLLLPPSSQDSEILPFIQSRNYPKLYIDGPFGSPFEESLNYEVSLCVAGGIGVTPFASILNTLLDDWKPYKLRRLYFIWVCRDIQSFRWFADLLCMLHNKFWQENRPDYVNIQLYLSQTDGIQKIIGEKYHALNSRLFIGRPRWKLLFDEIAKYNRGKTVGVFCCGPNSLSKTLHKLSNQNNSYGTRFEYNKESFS

OCCCC1=CC(c2cccs2)N(Cc2cccc(OC(F)(F)F)c2)CC1 (stereo not given)
z-score [1]: -1.07 (inactive) | composite z-score [2]: -0.0109 | z-score [3]: 7.72 (inactive) | z-score [4]: 1.33 (inactive) | z-score [5]: -0.499 (inactive) | z-score [6]: 1.07 (inactive) | z-score [7]: -0.105 | z-score [8]: -0.257 (inactive) | z-score [9]: -1.27 (inactive) | z-score [10]: -1.11

COC(=O)[C@@]1(Cc2ccccc2)[C@H]2c3cc(C(=O)N4CCCC4)n(CCO)c3C[C@H]2CN1C(=O)c1ccccc1
z-score [1]: -0.258 (inactive) | composite z-score [2]: 1.89 | z-score [3]: 0.0574 (inactive) | z-score [4]: -0.644 (inactive) | z-score [5]: -0.513 (inactive) | z-score [6]: -1.61 (inactive) | z-score [7]: 1.33 | z-score [8]: 0.661 (inactive) | z-score [9]: -0.517 (inactive) | z-score [10]: -2.49

Cc1ccc(-c2cccc(=O)o2)cc1
z-score [1]: -0.418 (inactive) | composite z-score [2]: -0.237 | z-score [3]: 5.81 (inactive) | z-score [4]: 1.02 (inactive) | z-score [5]: -0.657 (inactive) | z-score [6]: 0.609 (inactive) | z-score [7]: -0.102 | z-score [8]: 0.498 (inactive) | z-score [9]: -1.66 (inactive) | z-score [10]: 0.12

CO[C@H]1O[C@H](CO)[C@@H](OC(=O)Nc2cccc(F)c2)[C@H](OC(=O)Nc2ccc3c(c2)OCO3)[C@H]1OC(=O)Nc1ccc2c(c1)OCO2
z-score [1]: 0.903 (inactive) | composite z-score [2]: 0.236 | z-score [3]: 6.15 (inactive) | z-score [4]: 0.462 (inactive) | z-score [5]: 0.521 (inactive) | z-score [6]: 0.643 (inactive) | z-score [7]: -0.0353 | z-score [8]: -3.15 (inactive) | z-score [9]: -0.681 (inactive) | z-score [10]: -2.02

CCOC(=O)C1=CCC(c2cccc(Cl)c2)O1 (stereo not given)
z-score [1]: -0.504 (inactive) | composite z-score [2]: 0.152 | z-score [3]: 14.9 (active) | z-score [4]: 1.02 (inactive) | z-score [5]: 0.75 (inactive) | z-score [6]: -0.244 (inactive) | z-score [7]: 1.61 | z-score [8]: -4.41 (inactive) | z-score [9]: -1.37 (inactive) | z-score [10]: -3.51

C[C@H]1NC(=O)C([C@@H](C)OCc2ccccc2)NC(=O)[C@@]23C(=O)N[C@@H](Cc4ccccc4)C2[C@H](C)[C@@]2(C)O[C@H]2C3/C=C/CC/C=C/CNC1=O (stereo not given in full)
z-score [1]: 1.85 (inactive) | composite z-score [2]: -0.0094 | z-score [3]: 1.79 (inactive) | z-score [4]: 0.76 (inactive) | z-score [5]: 0.89 (inactive) | z-score [6]: 0.107 (inactive) | z-score [7]: 0.888 | z-score [8]: 1.24 (inactive) | z-score [9]: -0.179 (inactive) | z-score [10]: 0.815

C=CCNC(=O)[C@H]1[C@@H]2C(=O)O[C@@H](c3ccccc3)[C@@H](c3ccccc3)N2[C@@H](c2ccc(O)cc2)[C@]12C(=O)N(C(=O)OCCOC)c1ccc(C#CC3(O)CCCCCC3)cc12
z-score [1]: 1.91 (inactive) | composite z-score [2]: 0.0313 | z-score [3]: 0.842 (inactive) | z-score [4]: 0.788 (inactive) | z-score [5]: 0.0365 (inactive) | z-score [6]: 0.222 (inactive) | z-score [7]: 0.281 | z-score [8]: 1.37 (inactive) | z-score [9]: 0.903 (inactive) | z-score [10]: 1.89

CC(C)(C)OC(=O)CC[C@@]1(C(=O)N2CCCCC2)N=C(c2ccc(OCCCO)cc2)O[C@@H]1c1ccccc1N=[N+]=[N-]
z-score [1]: 1.71 (inactive) | composite z-score [2]: 0.432 | z-score [3]: 30.3 (active) | z-score [4]: 29.3 (active) | z-score [5]: 2.26 (inactive) | z-score [6]: 8.44 (active) | z-score [7]: -0.0394 | z-score [8]: -2.98 (inactive) | z-score [9]: 1.03 (inactive) | z-score [10]: -1.47

COC(=O)[C@@]1(Cc2ccc(OC)cc2)[C@H]2c3cc(C(=O)N4CCCC4)n(Cc4ccc(C)o4)c3C[C@H]2CN1C(=O)c1ccccc1
z-score [1]: -1.5 (inactive) | composite z-score [2]: 1.34 | z-score [3]: 1.63 (inactive) | z-score [4]: -0.605 (inactive) | z-score [5]: 1.07 (inactive) | z-score [6]: 0.0276 (inactive) | z-score [7]: -1.8 | z-score [8]: -4.49 (inactive) | z-score [9]: -2.62 (inactive) | z-score [10]: -0.354

[N-]=[N+]=NCc1ccccc1[C@H]1OC(c2ccc(OCCCO)cc2)=N[C@@]1(Cc1ccccc1)C(N)=O
z-score [1]: 0.0183 (inactive) | composite z-score [2]: 0.174 | z-score [3]: 25.2 (active) | z-score [4]: 15.2 (active) | z-score [5]: 1.79 (inactive) | z-score [6]: 2.75 (inactive) | z-score [7]: 0.534 | z-score [8]: -0.17 (inactive) | z-score [9]: 1.21 (inactive) | z-score [10]: 1.2

C[C@]12C(=O)N(CCCO)[C@@H]3C(=O)N(c4ccc(Cl)cc4)CC=CC31O[C@@H]1/C=C\CCCOC(=O)C12 (stereo not given in full)
z-score [1]: -0.511 (inactive) | composite z-score [2]: -0.0203 | z-score [3]: 1.29 (inactive) | z-score [4]: 0.396 (inactive) | z-score [5]: -0.423 (inactive) | z-score [6]: 0.211 (inactive) | z-score [7]: -0.332 | z-score [8]: 1.53 (inactive) | z-score [9]: 0.84 (inactive) | z-score [10]: 2.71

COCCOC(=O)N1C(=O)[C@@]2(c3ccccc31)[C@H](c1ccc(OCCO)cc1)N1[C@H](c3ccccc3)[C@H](c3ccccc3)OC(=O)[C@H]1[C@@H]2C(=O)NC[C@H](O)c1ccccc1
z-score [1]: -0.769 (inactive) | composite z-score [2]: 0.643 | z-score [3]: 7.9 (inactive) | z-score [4]: 1.94 (inactive) | z-score [5]: 0.0925 (inactive) | z-score [6]: 0.728 (inactive) | z-score [7]: -0.575 | z-score [8]: 1.28 (inactive) | z-score [9]: 0.989 (inactive) | z-score [10]: 0.894

CC(C)=CCCC(C)=CC(O)C1C=CC2C(=O)N(c3ccccc3)C(=O)C2N1Nc1ccc([N+](=O)[O-])cc1 (stereo not given)
z-score [1]: -1.41 (inactive) | composite z-score [2]: -0.131 | z-score [3]: 8.34 (active) | z-score [4]: 2.3 (inactive) | z-score [5]: 1.04 (inactive) | z-score [6]: 1.44 (inactive) | z-score [7]: -0.563 | z-score [8]: -0.381 (inactive) | z-score [9]: -3.41 (inactive) | z-score [10]: -0.516
